Article PMC7862700, “An all-to-all approach to the identification of sequence-specific readers for epigenetic DNA modifications on cytosine”

Legend:
Assay in all cases: DAPPL (digital affinity profiling via proximity ligation, sequencing); 10 mM Tris-HCl pH 7.5, 50 mM NaCl, 1 mM DTT, 4% glycerol, room temperature, 30 min; GST-TFs on glutathione beads, 16-mer random dsDNA library, 0.1% formaldehyde crosslink after washing; high values mean tight binding
Details in all cases: protein: recombinant; tags: N-terminal GST; dsDNA, one strand shown
[1] = biological target: T1, FLI1 (Homo sapiens, UniProt Q01543 1-452)
T1 sequence: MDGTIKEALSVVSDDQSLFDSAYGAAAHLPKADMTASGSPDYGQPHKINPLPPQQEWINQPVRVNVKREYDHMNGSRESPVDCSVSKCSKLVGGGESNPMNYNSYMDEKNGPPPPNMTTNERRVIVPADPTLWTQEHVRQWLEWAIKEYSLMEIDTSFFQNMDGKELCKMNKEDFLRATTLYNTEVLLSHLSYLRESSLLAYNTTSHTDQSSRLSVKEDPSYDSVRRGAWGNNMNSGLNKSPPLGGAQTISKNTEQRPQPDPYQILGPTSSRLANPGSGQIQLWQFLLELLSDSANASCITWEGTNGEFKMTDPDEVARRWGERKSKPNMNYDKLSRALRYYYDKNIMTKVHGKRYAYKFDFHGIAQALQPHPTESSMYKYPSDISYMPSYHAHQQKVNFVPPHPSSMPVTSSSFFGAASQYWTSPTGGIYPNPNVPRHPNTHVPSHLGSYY
Outline: (§1)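 Binding signal is each hexamer's read frequency for a factor divided by its frequency in the tag-only sample. The factors were GST-fused human transcription factors from yeast, captured on glutathione beads, DNA-barcoded and pooled with that sample. Pools were incubated with 200 nmole of a random double-stranded 16-mer DNA library in Tris/NaCl/DTT/glycerol buffer at room temperature for 30 min, then washed, crosslinked with 0.1% formaldehyde, proximity-ligated with BsaI/T4 ligase (1 h, 37 °C), PCR-amplified and sequenced on an Illumina NextSeq500.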

[2] = biological target: T2, ELK1 (Homo sapiens, UniProt P19419 1-428)
T2 sequence: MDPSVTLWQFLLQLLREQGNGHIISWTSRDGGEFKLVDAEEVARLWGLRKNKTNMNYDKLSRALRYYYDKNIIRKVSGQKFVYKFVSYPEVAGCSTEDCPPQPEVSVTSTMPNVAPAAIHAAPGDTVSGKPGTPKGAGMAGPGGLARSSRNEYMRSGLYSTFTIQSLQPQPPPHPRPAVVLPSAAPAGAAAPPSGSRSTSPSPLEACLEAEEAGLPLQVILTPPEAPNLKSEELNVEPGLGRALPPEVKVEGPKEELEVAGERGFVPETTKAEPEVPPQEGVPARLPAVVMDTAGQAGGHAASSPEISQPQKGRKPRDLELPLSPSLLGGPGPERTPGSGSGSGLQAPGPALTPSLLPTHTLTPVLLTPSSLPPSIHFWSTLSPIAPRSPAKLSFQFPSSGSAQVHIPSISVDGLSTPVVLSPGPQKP
Outline: as §1

[3] = biological target: T3, GABPA (Homo sapiens, UniProt Q06546 1-454)
T3 sequence: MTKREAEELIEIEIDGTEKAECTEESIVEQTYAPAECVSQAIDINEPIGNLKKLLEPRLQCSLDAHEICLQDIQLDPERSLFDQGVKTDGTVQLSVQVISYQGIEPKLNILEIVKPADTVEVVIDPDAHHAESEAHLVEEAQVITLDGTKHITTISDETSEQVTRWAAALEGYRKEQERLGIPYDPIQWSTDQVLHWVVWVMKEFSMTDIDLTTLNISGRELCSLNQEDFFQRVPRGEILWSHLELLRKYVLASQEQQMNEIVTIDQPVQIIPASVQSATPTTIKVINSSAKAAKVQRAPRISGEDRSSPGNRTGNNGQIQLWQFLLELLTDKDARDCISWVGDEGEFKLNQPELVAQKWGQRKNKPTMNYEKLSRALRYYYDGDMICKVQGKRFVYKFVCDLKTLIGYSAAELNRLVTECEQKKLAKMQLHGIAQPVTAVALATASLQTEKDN
Outline: as §1

[4] = biological target: T4, ERG (Homo sapiens, UniProt P11308 1-479)
T4 sequence: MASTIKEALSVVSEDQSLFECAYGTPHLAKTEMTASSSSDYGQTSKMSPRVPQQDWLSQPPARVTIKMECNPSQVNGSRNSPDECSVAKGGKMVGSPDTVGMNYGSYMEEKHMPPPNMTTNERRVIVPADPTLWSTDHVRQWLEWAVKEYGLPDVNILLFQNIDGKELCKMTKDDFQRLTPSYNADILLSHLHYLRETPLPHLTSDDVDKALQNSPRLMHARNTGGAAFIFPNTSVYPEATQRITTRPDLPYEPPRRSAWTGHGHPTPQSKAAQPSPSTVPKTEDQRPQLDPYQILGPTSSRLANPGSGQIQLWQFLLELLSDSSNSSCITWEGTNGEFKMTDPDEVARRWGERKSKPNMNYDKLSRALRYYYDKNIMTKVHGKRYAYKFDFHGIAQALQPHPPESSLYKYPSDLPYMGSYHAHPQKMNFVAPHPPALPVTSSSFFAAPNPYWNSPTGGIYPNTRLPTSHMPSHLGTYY
Outline: as §1

[5] = biological target: ELF1 (Homo sapiens, UniProt P32519 1-619)
Sequence of ELF1 (P32519 whole entry): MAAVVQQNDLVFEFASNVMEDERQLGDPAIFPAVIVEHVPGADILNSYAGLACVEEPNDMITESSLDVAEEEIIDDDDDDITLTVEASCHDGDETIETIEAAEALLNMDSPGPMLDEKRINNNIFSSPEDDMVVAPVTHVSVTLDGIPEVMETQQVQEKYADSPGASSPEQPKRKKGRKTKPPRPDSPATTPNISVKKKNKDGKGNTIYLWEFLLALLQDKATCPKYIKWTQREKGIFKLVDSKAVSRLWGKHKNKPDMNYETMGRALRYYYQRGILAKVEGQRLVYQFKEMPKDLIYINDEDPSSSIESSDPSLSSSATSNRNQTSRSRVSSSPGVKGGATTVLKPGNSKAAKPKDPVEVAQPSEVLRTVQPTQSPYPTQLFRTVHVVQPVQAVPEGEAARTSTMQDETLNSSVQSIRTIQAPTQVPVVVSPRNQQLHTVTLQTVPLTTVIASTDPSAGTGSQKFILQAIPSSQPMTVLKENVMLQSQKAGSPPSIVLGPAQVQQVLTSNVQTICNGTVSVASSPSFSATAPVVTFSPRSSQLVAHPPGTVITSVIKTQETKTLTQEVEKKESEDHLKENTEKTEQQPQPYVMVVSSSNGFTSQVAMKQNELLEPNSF
Outline: as §1

[6] = biological target: T5, EHF (Homo sapiens, UniProt Q9NZC4 1-300)
T5 sequence: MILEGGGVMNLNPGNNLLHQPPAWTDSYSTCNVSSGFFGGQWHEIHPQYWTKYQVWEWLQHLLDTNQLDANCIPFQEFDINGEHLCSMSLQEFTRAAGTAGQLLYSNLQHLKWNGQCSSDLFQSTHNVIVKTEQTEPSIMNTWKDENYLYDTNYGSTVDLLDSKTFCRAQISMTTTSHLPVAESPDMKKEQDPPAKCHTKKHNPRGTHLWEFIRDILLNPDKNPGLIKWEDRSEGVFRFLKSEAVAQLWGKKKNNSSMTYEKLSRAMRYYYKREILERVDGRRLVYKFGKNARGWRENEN
Outline: as §1

[7] = biological target: SPI1 (Homo sapiens, UniProt P17947 1-270)
Outline: as §1

[8] = biological target: SPIB (Homo sapiens, UniProt Q01892 1-262)
Sequence of SPIB (Q01892 whole entry): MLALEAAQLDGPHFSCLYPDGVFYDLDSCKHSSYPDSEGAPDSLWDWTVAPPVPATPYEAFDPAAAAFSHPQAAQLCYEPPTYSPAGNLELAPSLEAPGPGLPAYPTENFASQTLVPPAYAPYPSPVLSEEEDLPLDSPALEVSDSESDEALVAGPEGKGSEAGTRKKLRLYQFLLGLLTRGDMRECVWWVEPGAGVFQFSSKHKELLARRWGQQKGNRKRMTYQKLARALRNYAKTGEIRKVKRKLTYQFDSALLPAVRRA
Outline: as §1

[9] = biological target: T6, ELK3 (Homo sapiens, UniProt P41970 1-407)
T6 sequence: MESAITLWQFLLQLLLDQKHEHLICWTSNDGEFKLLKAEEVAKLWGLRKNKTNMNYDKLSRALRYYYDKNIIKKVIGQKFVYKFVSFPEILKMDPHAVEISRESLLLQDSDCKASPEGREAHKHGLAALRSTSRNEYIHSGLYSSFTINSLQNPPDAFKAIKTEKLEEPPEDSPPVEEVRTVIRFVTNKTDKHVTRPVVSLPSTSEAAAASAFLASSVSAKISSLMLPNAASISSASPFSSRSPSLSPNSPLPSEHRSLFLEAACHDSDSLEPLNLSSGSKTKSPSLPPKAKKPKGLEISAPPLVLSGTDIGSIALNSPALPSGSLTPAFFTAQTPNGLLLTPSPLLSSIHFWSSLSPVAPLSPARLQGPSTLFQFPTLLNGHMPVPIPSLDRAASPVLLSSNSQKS
Outline: as §1

Sequence | binding signal [1] | binding signal [2] | binding signal [3] | binding signal [4] | binding signal [5] | binding signal [6] | binding signal [7] | binding signal [8] | binding signal [9]
TCCCCA | 1.38 fold enrichment (6-mer frequency, TF over GST control) | 1.29 fold enrichment (6-mer frequency, TF over GST control) | 1.21 fold enrichment (6-mer frequency, TF over GST control) | 1.42 fold enrichment (6-mer frequency, TF over GST control) | 1.39 fold enrichment (6-mer frequency, TF over GST control) | 1.45 fold enrichment (6-mer frequency, TF over GST control) | 1.63 fold enrichment (6-mer frequency, TF over GST control) | 1.16 fold enrichment (6-mer frequency, TF over GST control) | 1.34 fold enrichment (6-mer frequency, TF over GST control)
AAAGAA | 1.18 fold enrichment (6-mer frequency, TF over GST control) | 1.24 fold enrichment (6-mer frequency, TF over GST control) | 1.23 fold enrichment (6-mer frequency, TF over GST control) | 1.27 fold enrichment (6-mer frequency, TF over GST control) | 1.28 fold enrichment (6-mer frequency, TF over GST control) | 1.32 fold enrichment (6-mer frequency, TF over GST control) | 1.32 fold enrichment (6-mer frequency, TF over GST control) | 1.24 fold enrichment (6-mer frequency, TF over GST control) | 1.3 fold enrichment (6-mer frequency, TF over GST control)
TTTCCA | 1.37 fold enrichment (6-mer frequency, TF over GST control) | 1.31 fold enrichment (6-mer frequency, TF over GST control) | 1.39 fold enrichment (6-mer frequency, TF over GST control) | 1.23 fold enrichment (6-mer frequency, TF over GST control) | 1.36 fold enrichment (6-mer frequency, TF over GST control) | 1.27 fold enrichment (6-mer frequency, TF over GST control) | 1.37 fold enrichment (6-mer frequency, TF over GST control) | 1.39 fold enrichment (6-mer frequency, TF over GST control) | 1.31 fold enrichment (6-mer frequency, TF over GST control)
CCGCAA | 1.27 fold enrichment (6-mer frequency, TF over GST control) | 1.3 fold enrichment (6-mer frequency, TF over GST control) | 1.36 fold enrichment (6-mer frequency, TF over GST control) | 1.28 fold enrichment (6-mer frequency, TF over GST control) | 1.31 fold enrichment (6-mer frequency, TF over GST control) | 1.34 fold enrichment (6-mer frequency, TF over GST control) | 1.45 fold enrichment (6-mer frequency, TF over GST control) | 1.28 fold enrichment (6-mer frequency, TF over GST control) | 1.34 fold enrichment (6-mer frequency, TF over GST control)
GGAACT | 1.83 fold enrichment (6-mer frequency, TF over GST control) | 1.8 fold enrichment (6-mer frequency, TF over GST control) | 1.61 fold enrichment (6-mer frequency, TF over GST control) | 1.89 fold enrichment (6-mer frequency, TF over GST control) | 1.72 fold enrichment (6-mer frequency, TF over GST control) | 1.8 fold enrichment (6-mer frequency, TF over GST control) | 2.42 fold enrichment (6-mer frequency, TF over GST control) | 2.03 fold enrichment (6-mer frequency, TF over GST control) | 1.7 fold enrichment (6-mer frequency, TF over GST control)
GCAAAA | 1.04 fold enrichment (6-mer frequency, TF over GST control) | 1.08 fold enrichment (6-mer frequency, TF over GST control) | 1.08 fold enrichment (6-mer frequency, TF over GST control) | 1.05 fold enrichment (6-mer frequency, TF over GST control) | 1.09 fold enrichment (6-mer frequency, TF over GST control) | 1.14 fold enrichment (6-mer frequency, TF over GST control) | 1.16 fold enrichment (6-mer frequency, TF over GST control) | 1.13 fold enrichment (6-mer frequency, TF over GST control) | 1.15 fold enrichment (6-mer frequency, TF over GST control)
GATACT | 1.14 fold enrichment (6-mer frequency, TF over GST control) | 1.01 fold enrichment (6-mer frequency, TF over GST control) | 1.2 fold enrichment (6-mer frequency, TF over GST control) | 1.21 fold enrichment (6-mer frequency, TF over GST control) | 1.1 fold enrichment (6-mer frequency, TF over GST control) | 1.21 fold enrichment (6-mer frequency, TF over GST control) | 1.12 fold enrichment (6-mer frequency, TF over GST control) | 1.16 fold enrichment (6-mer frequency, TF over GST control) | 1.09 fold enrichment (6-mer frequency, TF over GST control)
